Our source for the Potency values is PubChem BioAssay (Tox21).

Values joined by “and” are separate entries in the source; they are usually repeats but may differ in a detail not shown here. Equal values may be shown once. Results filed as inconclusive are left out. More than one record can exist for a structure, and the calls need not agree. Active and inactive are the calls of the source. Unless noted, calls come from the whole dose curve; as a rule, active = well fitted curve in the direction sought with a large enough effect in the repeat runs; inconclusive = weak or mixed curves; inactive = no such curve, though single readings can be large; an effect the other way counts as inactive or inconclusive.

Experiment [1] in a line: qHTS assay to identify aromatase inhibitors - cell viability counter screen (AID 743084).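 Note: cells stimulated with testosterone during compound exposure; nearly all actives have a fitted effect of over 55% in size.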 Note: potency is the fitted concentration of half-maximal effect. For orientation: qHTS replaces the single test concentration by a dilution series.
In experiment [2] the target is Aryl hydrocarbon receptor (Homo sapiens) (UniProt P35869). The experiment is described as follows: qHTS assay to identify small molecule that activate the aryl hydrocarbon receptor (AhR) signaling pathway (AID 743085).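 For activation: HG2L7.5c1 human HepG2 liver cells with stably integrated DRE-driven firefly reporter; series mostly up to about 70 µM.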 Note: nearly all actives have a fitted effect of over 15% in size. Note: potency is the fitted concentration of half-maximal effect. In outline: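 AhR agonist activity is inferred from enhanced light output of a DRE-controlled firefly luciferase reporter in HepG2 cells, measured with ONE-Glo following 24 h treatment at 37C.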
Chain of Aryl hydrocarbon receptor (Homo sapiens) (P35869 whole entry, looked up): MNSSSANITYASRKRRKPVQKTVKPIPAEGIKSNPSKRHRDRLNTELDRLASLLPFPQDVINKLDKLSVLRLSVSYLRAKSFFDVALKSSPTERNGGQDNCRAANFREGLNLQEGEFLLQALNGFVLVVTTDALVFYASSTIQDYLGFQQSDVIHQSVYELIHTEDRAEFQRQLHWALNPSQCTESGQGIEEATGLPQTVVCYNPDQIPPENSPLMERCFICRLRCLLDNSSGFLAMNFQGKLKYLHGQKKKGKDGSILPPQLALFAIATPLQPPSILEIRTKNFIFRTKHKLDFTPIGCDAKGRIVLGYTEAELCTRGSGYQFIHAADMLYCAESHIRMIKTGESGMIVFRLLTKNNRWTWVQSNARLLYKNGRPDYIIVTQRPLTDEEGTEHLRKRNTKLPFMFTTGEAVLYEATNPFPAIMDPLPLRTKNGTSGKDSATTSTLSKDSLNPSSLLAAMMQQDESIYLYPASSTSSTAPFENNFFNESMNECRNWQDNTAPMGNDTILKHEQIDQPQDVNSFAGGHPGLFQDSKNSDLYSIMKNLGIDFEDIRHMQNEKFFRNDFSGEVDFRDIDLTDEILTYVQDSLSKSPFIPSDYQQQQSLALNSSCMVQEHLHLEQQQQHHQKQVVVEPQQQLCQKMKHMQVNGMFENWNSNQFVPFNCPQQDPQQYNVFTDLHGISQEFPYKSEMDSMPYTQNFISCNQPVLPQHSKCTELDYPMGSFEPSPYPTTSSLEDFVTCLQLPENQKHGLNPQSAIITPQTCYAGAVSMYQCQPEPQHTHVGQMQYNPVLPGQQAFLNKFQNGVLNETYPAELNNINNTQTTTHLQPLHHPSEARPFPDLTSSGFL

The nature of experiment [3]: qHTS assay to identify small molecule that activate the aryl hydrocarbon receptor (AhR) signaling pathway - cell viability counter screen (AID 743086). Note: nearly all actives have a fitted effect of over 45% in size. Note: potency is the fitted concentration of half-maximal effect. The procedure, abridged: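 HepG2-AhR-luc (HG2L7.5c1) cells, 4000/well, treated 24 h at 37 C with compound; viability measured as CellTiter-Fluor fluorescence after 30 min in the same wells as the luciferase read.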
The target in experiment [4] is Peroxisome proliferator-activated receptor gamma (Homo sapiens) (UniProt P37231). In words: qHTS assay to identify small molecule agonists of the peroxisome proliferator-activated receptor gamma (PPARg) signaling pathway (AID 743094; active = well fitted activation curve with a large enough effect in the signal ratio in the repeat runs, not every such curve was filed as active; the % refers to the signal ratio; note: potency is the fitted concentration of half-maximal effect). In outline: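 Following 5 h plating at 37C, PPARg-bla HEK293H cells receive compound or DMSO for 17 h; fluorescence intensity is recorded after LiveBLAzer B/G loading for 1 h at room temperature.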
Chain of Peroxisome proliferator-activated receptor gamma (Homo sapiens) (P37231 whole entry, looked up): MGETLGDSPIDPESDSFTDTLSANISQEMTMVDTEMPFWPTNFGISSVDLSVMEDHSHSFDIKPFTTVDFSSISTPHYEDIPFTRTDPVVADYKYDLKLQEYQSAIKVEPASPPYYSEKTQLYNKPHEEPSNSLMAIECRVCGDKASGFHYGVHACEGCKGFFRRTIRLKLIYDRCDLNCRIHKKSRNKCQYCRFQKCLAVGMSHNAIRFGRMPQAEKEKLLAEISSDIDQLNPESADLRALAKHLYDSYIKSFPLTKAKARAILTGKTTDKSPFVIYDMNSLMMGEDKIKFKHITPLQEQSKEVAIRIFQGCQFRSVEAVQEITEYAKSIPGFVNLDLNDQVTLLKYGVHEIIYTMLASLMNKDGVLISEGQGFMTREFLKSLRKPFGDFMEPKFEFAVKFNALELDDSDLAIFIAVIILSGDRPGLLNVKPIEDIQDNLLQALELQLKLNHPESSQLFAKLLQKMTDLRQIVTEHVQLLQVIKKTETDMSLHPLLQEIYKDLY

Experiment [5] can be described thus: qHTS assay to identify small molecule antagonists of the peroxisome proliferator-activated receptor gamma (PPARg) signaling pathway - cell viability counter screen (AID 743194). Note: nearly all actives have a fitted effect of over 55% in size. Note: potency is the fitted concentration of half-maximal effect. In outline: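 Cytotoxicity counter screen in PPARg-bla HEK293H cells, same wells as reporter assay. Compounds plus 50 nM rosiglitazone (final) for 17 h at 37 C, then viability read by CellTiter-Glo luminescence.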

Experiment [6] is described as follows: qHTS assay for small molecule agonists of the antioxidant response element (ARE) signaling pathway (AID 743202; active = well fitted activation curve with a large enough effect in the signal ratio in the repeat runs, not every such curve was filed as active; the % refers to the signal ratio; note: potency is the fitted concentration of half-maximal effect). In outline:
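ARE-bla HepG2 cells (beta-lactamase reporter under the antioxidant response element), plated 5 hours, then exposed to compounds 16 hours at 37 C. LiveBLAzer B/G FRET substrate added for 2 hours at room temperature; fluorescence intensity read.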

Experiment [7] is described as follows: qHTS assay for small molecule activators of the heat shock response signaling pathway - cell viability counter screen (AID 743209). Note: nearly all actives have a fitted effect of over 50% in size. Note: potency is the fitted concentration of half-maximal effect. The procedure, abridged: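 Counter screen for cytotoxicity in HeLa HSE-bla reporter cells. Treatment was 5 h at 37 C; viability was detected by luminescent ATP assay (CellTiter-Glo) in the same wells as the beta-lactamase read.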

Experiment [8] is described as follows: qHTS assay for small molecule activators of the heat shock response signaling pathway (AID 743210; active = well fitted activation curve with a large enough effect in the signal ratio in the repeat runs, with a control signal flat, not every such curve was filed as active; the % refers to the signal ratio; note: series mostly up to about 63 µM). In outline:
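HSE-bla HeLa cells (beta-lactamase reporter under heat shock response elements), plated overnight, then exposed to compounds 5 h at 37 C; LiveBLAzer B/G FRET substrate added, 2.5 h at room temperature, fluorescence intensity read.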

For experiment [9], the target named is Peroxisome proliferator-activated receptor gamma (Homo sapiens) (UniProt P37231). The experiment is described as follows: qHTS assay to identify small molecule antagonists of the peroxisome proliferator-activated receptor gamma (PPARg) signaling pathway (AID 743191; calls by dose curve; note: nearly all actives have a fitted effect of over 30% in size; note: potency is the fitted concentration of half-maximal effect). In outline:
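GeneBLAzer PPARg UAS-bla HEK293H cells, 5 h post-plating, exposed to compounds 17 h at 37C. LiveBLAzer B/G FRET substrate added for 1 h at room temperature; beta-lactamase reporter read by fluorescence intensity.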

Experiment [10] in a line: qHTS assay for small molecule agonists of the antioxidant response element (ARE) signaling pathway - cell viability counter screen (AID 743203; calls by dose curve; note: nearly all actives have a fitted effect of over 55% in size; note: potency is the fitted concentration of half-maximal effect). In outline: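 Compounds in DMSO were pinned onto ARE-bla HepG2 cells plated 5 hrs earlier at 2,000 cells/well. Sixteen hours later at 37C/5% CO2, CellTiter-Glo was added and luminescence measured after 30 min at room temperature.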

As for `CC(=O)Oc1ccccc1C(=O)Nc1ncc([N+](=O)[O-])s1`, the Potency was 22.1 µM (active) in experiment [1]; 10.6 µM (active) and inactive in experiment [2]; “inactive and 17.6 µM (active)” in [3]; 1.58 µM (active) and 5.31 µM (active) in [5]; 1.19 µM (active) in experiment [7]. Also, the Potency entry in [4], in [6] and in experiment [8] was “inactive” throughout.
`CCOC(=O)C(C#N)=C(c1ccccc1)c1ccccc1`: the Potency result in experiment [1], in experiment [2], in experiment [3], in experiment [4], in experiment [5] and in experiment [10] was “inactive” each time. In addition, the Potency result in experiment [7] and in experiment [8] was “inactive” in each case. The Potency in experiment [9] is 49 µM (active) and inactive.
Turning to `CNCCCC12CCC(c3ccccc31)c1ccccc12`, the Potency result was “inactive and 54.5 µM (active)” in experiment [1]; “inactive and 61.1 µM (active)” in [3]; 13.3 µM (active) in experiment [9]; 54.9 µM (active) in experiment [5]; 19.3 µM (active) in experiment [10]. Besides, the Potency entry in [2], in experiment [4], in [7] and in [8] was “inactive” in each case.
For the molecule `O=C(Nc1ccc(Cl)cc1)Nc1ccc(Cl)c(Cl)c1`, the Potency is 19.2 µM (active) and 30.6 µM (active) in [1]; 2.16 µM (active) and 2.73 µM (active) in experiment [2]; 4.34 µM (active) and 4.9 µM (active) and 6.68 µM (active) in [5]; 2.42 µM (active) and 2.73 µM (active) and 10.6 µM (active) in [10]. For the same molecule, the Potency entry in experiment [3], in experiment [4], in experiment [7] and in experiment [8] was “inactive” each time.
In the case of `CC(C)=CCCC(C)CCO` (configuration not stated), the Potency entry in experiment [1], in experiment [2], in [3], in experiment [4], in experiment [5] and in [6] was “inactive” each time. In addition, the Potency entry in experiment [10], in [7] and in experiment [8] was “inactive” throughout.
Take `O=CCc1ccccc1`: the Potency result in [1], in experiment [2], in experiment [3], in experiment [4], in experiment [5] and in experiment [10] was “inactive” throughout. The Potency result in experiment [7] and in [8] was “inactive” throughout.
For `C#C[C@]1(O)CC[C@H]2[C@@H]3CCc4cc(OC)ccc4[C@H]3CC[C@@]21C`, the Potency result in experiment [1], in experiment [2], in experiment [3], in experiment [4], in [5] and in experiment [10] was “inactive” each time. Further, the Potency result in experiment [7] and in [8] was “inactive” throughout.
With `COC(=O)c1ccccc1`, the Potency entry in experiment [1], in experiment [2], in experiment [3], in [4], in experiment [9] and in experiment [5] was “inactive” throughout. Besides, the Potency result in experiment [6], in experiment [10], in experiment [7] and in experiment [8] was “inactive” each time.
`O=C(/C=C/c1ccccc1)OCc1ccccc1`: the Potency entry in [1], in experiment [2], in experiment [3], in [4], in experiment [5] and in [10] was “inactive” in each case. Further, the Potency entry in experiment [7] and in experiment [8] was “inactive” in each case.
With `CCCCCCCCCC(=O)OC`, the Potency entry in experiment [1], in experiment [2], in [3], in experiment [4], in experiment [9] and in experiment [5] was “inactive” in each case. Besides, the Potency result in experiment [6], in [10], in [7] and in [8] was “inactive” throughout.
Take `c1ccc2cc(Nc3ccc(Nc4ccc5ccccc5c4)cc3)ccc2c1`: the Potency entry in [1], in experiment [3], in experiment [5], in experiment [6], in experiment [10] and in experiment [7] was “inactive” each time. Further, the Potency result in experiment [8] is “inactive”. Further, the Potency in experiment [2] is 30.8 µM (active) and 30.6 µM (active); in experiment [4], 22 µM (active).
With `O=C1c2cccc(O)c2C(=O)c2c(O)cccc21`, the Potency result in experiment [1], in experiment [2], in experiment [3], in experiment [4], in experiment [9] and in experiment [5] was “inactive” throughout. Further, the Potency result in [10], in experiment [7] and in [8] was “inactive” in each case.
`COC(=O)Nc1nc2ccc(S(=O)c3ccccc3)cc2[nH]1` (configuration not stated): the Potency result in experiment [1], in [3], in experiment [4], in experiment [9], in experiment [5] and in experiment [6] was “inactive” in each case. Besides, the Potency result in [10], in [7] and in experiment [8] was “inactive” in each case. For the same molecule, the Potency in experiment [2] was 3.76 µM (active) and 3.06 µM (active).
For the molecule `O=C(COc1ccc(Cl)cc1)N1CCN(Cc2ccc3c(c2)OCO3)CC1`, the Potency result in experiment [1], in [2], in experiment [3], in experiment [10], in experiment [7] and in experiment [8] was “inactive” each time. Also, the Potency in [6] was 15.4 µM (active) and 29.8 µM (active).
Turning to `COc1cc([C@@H]2c3cc4c(cc3[C@H](O)[C@H]3COC(=O)[C@H]23)OCO4)cc(OC)c1OC`, the Potency result in experiment [1], in [3], in experiment [9], in [5], in experiment [10] and in [7] was “inactive” throughout. Also, the Potency entry in experiment [8] is “inactive”.
Consider `Cc1cc2nc3c(=O)[nH]c(=O)nc-3n(C[C@H](O)[C@H](O)[C@H](O)CO)c2cc1C`, for which the Potency entry in [5], in [10], in experiment [7] and in experiment [8] was “inactive” in each case.
Consider `Cn1cnc([N+](=O)[O-])c1Sc1ncnc2nc[nH]c12`, for which the Potency entry in [1], in experiment [4], in [5] and in experiment [7] was “inactive” each time. In addition, the Potency entry in [2] was “inactive and 19.2 µM (active)”; in experiment [6] it was 8.41 µM (active); in experiment [10] it was 0.382 µM (active).
On to `CN(C)CCN(Cc1cccs1)c1ccccn1`, for which the Potency entry in [3], in experiment [4], in experiment [9], in experiment [5], in experiment [6] and in [10] was “inactive” in each case. Besides, the Potency result in experiment [7] and in [8] was “inactive” throughout.
Take `O=C=Nc1ccc(Cc2ccc(N=C=O)cc2)cc1`: the Potency result in experiment [3], in experiment [5], in experiment [10], in experiment [7] and in [8] was “inactive” in each case.
Take `O=C(c1ccccc1)c1ccccc1O`: the Potency entry in [1], in [3], in experiment [4], in experiment [9], in [5] and in experiment [6] was “inactive” each time. For the same molecule, the Potency entry in [10], in experiment [7] and in [8] was “inactive” in each case.
`COc1ccccc1/C=C/C=O`: the Potency result in [1], in experiment [3], in experiment [4], in [9], in experiment [5] and in [6] was “inactive” each time. The Potency result in experiment [10] and in experiment [7] was “inactive” in each case.
Turning to `O=C(c1ccc(OCCN2CCCCC2)cc1)c1c(-c2ccc(O)cc2)sc2cc(O)ccc12`, the Potency in experiment [1] was 29.8 µM (active) and 34.4 µM (active); in experiment [3] it was 21.1 µM (active) and 21.7 µM (active) and 19.3 µM (active); in [5], 55 µM (active) and 15.5 µM (active) and 26.6 µM (active); in experiment [10], 61.2 µM (active) and 17.2 µM (active) and 29.8 µM (active). Besides, the Potency result in experiment [2], in experiment [7] and in experiment [8] was “inactive” throughout.
